Test results from PubChem BioAssay (NCATS).
Inconclusive results are not listed. A call without a number means that no potency is given here. Unmarked numbers belong to inactive results. Activity calls are given as the source filed them. Calls come from the whole dose curve; as a rule, active = well fitted curve in the direction sought with a large enough effect; inconclusive = small, poorly fitted or top-dose-only effect, or another doubt; inactive = no such curve, though single readings can be large; an effect the other way counts as inactive or inconclusive.

Key:
[1] = Viability qHTS for spleen associated tyrosine kinase inhibitor (SYKi) naive MV4-11 cells (AID 1963823); note: nearly all actives have a fitted effect of over 40% in size
Summary of the method: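 Luminescence from CellTiter-Glo, developed 10 min at room temperature, gave viability of MV4-11 cells never exposed to SYK inhibitor. Cells (500/well) had been incubated with compounds for 72 hr under standard culture conditions.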

[2] = Quantitative highthroughput screen to assess conditional lethalithy of NOMO1 cells grown in RPMI1640 with untreated serum (RPMI+s) (AID 1963876); note: nearly all actives have a fitted effect of over 35% in size
Summary of the method: (§1)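 Each medium arm—HPLM with 10% dialyzed FBS, or RPMI1640 with 5 mM glucose and 10% untreated or dialyzed FBS—was screened against an 11-point, 3-fold compound titration for 48 h at 37 °C, with CellTiter-Glo luminescence as endpoint.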

[3] = Quantitative highthroughput screen to assess conditional lethalithy of NOMO1 cells grown in RPMI1640 with dialyzed fetal bovine serum (RPMI+ds) (AID 1963877); note: nearly all actives have a fitted effect of over 30% in size; for Viability: series mostly up to about 46 µM
Summary of the method: as §1

[4] = Quantitative highthroughput screen to assess conditional lethalithy of NOMO1 cells grown in Human Plasma-Like Medium with dialyzed fetal bovine serum (HPLM+ds) (AID 1963878); note: nearly all actives have a fitted effect of over 35% in size
Summary of the method: as §1

[5] = Quantitative highthroughput screen to assess conditional lethalithy of P12 Ichikawa cells grown in Human Plasma-Like Medium with dialyzed fetal bovine serum (HPLM+ds) (AID 1963879); conditions: Potency: viability; note: nearly all actives have a fitted effect of over 35% in size; for Viability: series mostly up to about 46 µM
Summary of the method: as §1

[6] = Quantitative highthroughput screen to assess conditional lethalithy of P12 Ichikawa cells grown in RPMI1640 with dialyzed fetal bovine serum (RPMI+ds) (AID 1963880); conditions: Potency: P12-Ichikawa viability; note: nearly all actives have a fitted effect of over 35% in size
Summary of the method: as §1

[7] = Quantitative highthroughput screen to assess conditional lethalithy of P12 Ichikawa cells grown in RPMI1640 with untreated serum (RPMI+s) (AID 1963881); conditions: Potency: viability; note: nearly all actives have a fitted effect of over 35% in size; for Viability: series mostly up to about 46 µM
Summary of the method: as §1

[8] = Quantitative highthroughput screen to assess conditional lethalithy of SEM cells grown in RPMI1640 with unreated serum (RPMI+s) (AID 1963883); note: nearly all actives have a fitted effect of over 35% in size
Summary of the method: as §1

[9] = Quantitative highthroughput screen to assess conditional lethalithy of SEM cells grown in RPMI1640 with dialyzed fetal bovine serum (RPMI+ds) (AID 1963884); note: nearly all actives have a fitted effect of over 35% in size; for Viability: series mostly up to about 46 µM
Summary of the method: as §1

[10] = Cellular viability qHTS for adrenocortical cancer (ACC) cell line SW-13 (AID 1963989); conditions: SW-13 ACC cells viability, CellTiter-Glo, 48 h; activity (max response): stronger effect = lower value; note: nearly all actives have a fitted effect of over 65% in size;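 for activity (max response): cells grown in serum-free medium with ITS supplement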
Summary of the method: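 SW-13 cells in ITS-supplemented serum-free DMEM were plated overnight, then exposed for 48 h at 37C to compound titrations (up to 46 uM final). Viability was read by CellTiter-Glo luminescence; four-parameter logistic fits gave IC50 and efficacy.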

[11] = Cellular viability qHTS for adrenocortical cancer (ACC) cell line NCI-H295R (AID 1963990); note: nearly all actives have a fitted effect of over 60% in size
Summary of the method: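 Luminescent ATP read-out (CellTiter-Glo, 20 min RT) after 48 h drug exposure of NCI-H295R cells; a titration up to 46 uM final. Data normalized to doxorubicin (100% inhibition) and DMSO (0%); 4-parameter fit gives IC50, max response.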

[12] = Quantitative highthroughput screen to assess conditional lethalithy of SEM cells grown in Human Plasma-Like Medium with dialyzed fetal bovine serum (HPLM+ds) (AID 1963882); note: nearly all actives have a fitted effect of over 35% in size; for Viability: series mostly up to about 46 µM
Summary of the method: as §1
Potency is the fitted concentration of half-maximal effect.

## O=C1C(c2c(O)[nH]c3ccccc23)=Nc2ccccc21
[1]
  Potency: inactive
[2]
  Potency: inactive
[3]
  Potency: inactive
[4]
  Potency: inactive
[5]
  Potency: inactive
[6]
  Potency: inactive
[7]
  Potency: inactive
[8]
  Potency: inactive
[9]
  Potency: inactive
[10]
  activity (max response): -5.8%
[11]
  Potency: inactive

## Cc1cn2cc(C(=O)N(C)CCO)cc(N[C@@H]3CCOc4cccc(C)c43)c2n1
[1]
  Potency: 2950 nM (active)
[2]
  Potency: inactive
[3]
  Potency: inactive
[4]
  Potency: inactive
[5]
  Potency: inactive
[6]
  Potency: inactive
[7]
  Potency: inactive
[12]
  Potency: inactive
[8]
  Potency: inactive
[9]
  Potency: inactive
[11]
  Potency: inactive

## CN1CC[C@@H](c2c(O)cc(O)c3c(=O)cc(-c4ccccc4Cl)oc23)[C@@H](O)C1
[1]
  Potency: 525 nM (active)
[2]
  Potency: 469 nM (active)
[3]
  Potency: 418 nM (active)
[4]
  Potency: 264 nM (active)
[5]
  Potency: 743 nM (active)
[6]
  Potency: 590 nM (active)
[7]
  Potency: 662 nM (active)
[12]
  Potency: 372 nM (active)
[8]
  Potency: 418 nM (active)
[9]
  Potency: 469 nM (active)
[10]
  Potency: 2240 nM (active)
[11]
  Potency: 1260 nM (active)

## COC(=O)N[C@H](C(=O)N[C@@H](Cc1ccccc1)[C@@H](O)CN(Cc1ccc(-c2ccccn2)cc1)NC(=O)[C@@H](NC(=O)OC)C(C)(C)C)C(C)(C)C
[1]
  Potency: inactive
[2]
  Potency: inactive
[3]
  Potency: inactive
[4]
  Potency: inactive
[6]
  Potency: inactive
[7]
  Potency: inactive
[12]
  Potency: inactive
[8]
  Potency: inactive
[9]
  Potency: inactive
[10]
  activity (max response): -5.43%
[11]
  Potency: inactive

## Cc1ccc(CN2CCNCC2)cc1NC(=O)CNc1ccc(F)c(F)c1
[1]
  Potency: inactive
[2]
  Potency: inactive
[3]
  Potency: inactive
[4]
  Potency: inactive
[5]
  Potency: inactive
[6]
  Potency: inactive
[7]
  Potency: inactive
[12]
  Potency: inactive
[8]
  Potency: inactive
[9]
  Potency: inactive
[10]
  activity (max response): 11.8%
[11]
  Potency: inactive
